Measurements: PubChem BioAssay (Tox21)
Results filed as inconclusive are left out. Entries that show only a call come without a potency. Activity calls are given as the source filed them. Calls come from the whole dose curve.

Each compound was assayed against D(2) dopamine receptor (Homo sapiens) (UniProt P14416) (assay: Dopamine D2 receptor (DRD2) small molecule agonists, cell-based qHTS assay (AID 1963594; note: nearly all actives have a fitted effect of over 35% in size)). Conditions: HEK293-DRD2 cAMP HTRF, agonist mode, 30 min; series mostly up to 92.4 µM.
D(2) dopamine receptor (Homo sapiens), sequence (P14416 whole entry, looked up): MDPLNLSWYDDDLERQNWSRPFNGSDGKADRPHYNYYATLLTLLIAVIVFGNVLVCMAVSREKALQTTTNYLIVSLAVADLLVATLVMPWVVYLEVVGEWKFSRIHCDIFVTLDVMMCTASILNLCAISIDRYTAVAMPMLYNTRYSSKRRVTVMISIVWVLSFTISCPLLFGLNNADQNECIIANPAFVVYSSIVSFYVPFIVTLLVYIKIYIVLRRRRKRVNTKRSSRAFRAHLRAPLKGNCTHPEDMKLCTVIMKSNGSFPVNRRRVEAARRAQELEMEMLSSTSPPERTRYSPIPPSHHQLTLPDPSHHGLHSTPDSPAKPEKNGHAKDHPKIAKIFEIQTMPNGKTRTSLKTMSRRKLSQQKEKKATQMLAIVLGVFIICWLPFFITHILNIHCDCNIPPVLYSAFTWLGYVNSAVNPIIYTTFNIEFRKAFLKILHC
Excerpt: National Center for Advancing Translational Sciences [NCATS]
Division of Preclinical Innovation [DPI]
U.S. Environmental Protection Agency [EPA]
National Institutes of Environmental Health Sciences [NIEHS]
National Toxicology Program [NTP]
U.S. Food and Drug Administration [FDA]
DRD2 is the D2 subtype of the dopamine receptor, which is coupled to Gi subtype of G protein-coupled receptor. This G protein-coupled receptor inhibits adenylyl cyclase activity. The DRD2-HEK293 cell line stably expressing D2 dopamine receptor can be used for screening agonists and antagonists of interactions between D2 and its ligands. The Hek293-DRD2 cAMP assay is based on HTRF technology. It measures changes of cAMP accumulation in response to Gi coupled GPCR activation or inhibition.
Tox21 Assay Protocol Summary:
DRD2-Hek293 cells were dispensed at 600 cells/3uL/well in 1536-well white plates using a Multidrop Dispenser. After the assay plates were incubated at a 37 C/5% CO2 incubator for 24 h, 1 uL of Ro20-1724 at final concentration of 0.1 mM was transferred to the assay plate by a Flying Reagent Dispenser. Following Ro20-1724 addition, 23 nL of compound dissolved in DMSO, positive controls or DMSO only was added to the assay plates via Wako pintool station. The assay plates were incubated at room temperature for 10 min. Next, 1 uL of NKH477 at 200nM was added into the plates. After the assay plates were incubated at room temperature for an additional 30 min, 2.5 ul/well of cAMP-d2 and 2.5 ul/well of anti-cAMP-cryptate were added respectively into the assay plates using a Flying Reagent Dispenser. The plates were incubated at room temperature for 1 h. The fluorescence intensity in the plates was measured at 340 nm excitation and 665 & 620 nm emission by an Envision plate reader.

Compound	Potency
COP(=S)(OC)Oc1ccc([N+](=O)[O-])cc1	inactive
CN(C)N=O	inactive
COP(=O)(OC)C(O)C(Cl)(Cl)Cl (stereo not given)	inactive
O=C/C=C/c1ccccc1	inactive
CNC(=O)O/N=C/C(C)(C)SC	inactive
Oc1ccccc1-c1ccccc1	inactive
CC(=O)CC(c1ccc(Cl)cc1)c1c(O)c2ccccc2oc1=O (stereo not given)	inactive
[P]#[In]	inactive
CNCC(O)c1ccc(O)cc1 (stereo not given)	inactive
Nc1cc(Cl)cc(C(=O)O)c1Cl	inactive
CCOC(=O)CC(SP(=O)(OC)OC)C(=O)OCC (stereo not given)	inactive
O=C(Cl)/C=C/C(=O)Cl	inactive
Brc1ccc(Oc2ccccc2)cc1	inactive
Oc1c(Cl)c(Cl)c(Cl)c(Cl)c1Cl	inactive
O=C(NC(=O)c1c(F)cccc1F)Nc1ccc(Cl)cc1	inactive
ClCC1CO1 (stereo not given)	inactive
Cl/C=C/CCl	inactive
CCOP(=S)(OCC)Oc1ccc2c(C)c(Cl)c(=O)oc2c1	inactive
CCCC[N+]1(C)CCCCC1	inactive
CCNc1nc(NC(C)C)nc(SC)n1	inactive

Compound	Potency
O=[N+]([O-])/C=C/c1ccccc1	inactive
O=[N+]([O-])O	inactive
CC(C)C(=O)OCC(C)(C)C(OC(=O)C(C)C)C(C)C (stereo not given)	inactive
CCCCOP(=O)(CCCC)OCCCC	inactive
CC1(C)C(C=C(Cl)Cl)C1C(=O)OC(C#N)c1ccc(F)c(Oc2ccccc2)c1 (stereo not given)	inactive
CC1CC(CC2CCC(N)C(C)C2)CCC1N (stereo not given)	inactive
CCCCCCOC(=O)c1ccccc1C(=O)OCCCCCC	inactive
CCc1cnc(C2=NC(C)(C(C)C)C(=O)N2)c(C(=O)O)c1 (stereo not given)	inactive
C=C1CC[C@@]2(O)[C@H]3Cc4ccc(O)c5c4[C@@]2(CCN3CC2CC2)[C@H]1O5	inactive
O=C=NC1CCCCC1	inactive
Nc1nc(N)nc(NC2CC2)n1	inactive
c1ccc(CN2CCNCC2)cc1	inactive
CCC(C)C(C)(COC(N)=O)COC(N)=O (stereo not given)	inactive
ClC1C(Cl)C(Cl)C(Cl)C(Cl)C1Cl (stereo not given)	inactive
NC(=O)O	inactive
N#CCCO	inactive
Cc1cccc(N)c1	inactive
CC(C)(C)C(=O)C(Cl)Cl	inactive
CN(C)c1ccccc1	inactive
CCC(C)c1cc([N+](=O)[O-])cc([N+](=O)[O-])c1O (stereo not given)	inactive
